In PubChem BioAssay:
A number with no mark means an inactive call. No rule for the calls is given here.

target: Pantothenate synthetase (Mycobacterium tuberculosis (strain ATCC 25618 / H37Rv)) (UniProt P9WIL5); assay: Coupled enzyme confirmation of inhibitors against recombinant Mtb PanC (AID 375); details: coupled enzyme assay; at 10 µM, active compounds read high;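 also: 0% = full reaction with vehicle and 100% = no enzyme background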
Sequence (P9WIL5 whole entry, looked up): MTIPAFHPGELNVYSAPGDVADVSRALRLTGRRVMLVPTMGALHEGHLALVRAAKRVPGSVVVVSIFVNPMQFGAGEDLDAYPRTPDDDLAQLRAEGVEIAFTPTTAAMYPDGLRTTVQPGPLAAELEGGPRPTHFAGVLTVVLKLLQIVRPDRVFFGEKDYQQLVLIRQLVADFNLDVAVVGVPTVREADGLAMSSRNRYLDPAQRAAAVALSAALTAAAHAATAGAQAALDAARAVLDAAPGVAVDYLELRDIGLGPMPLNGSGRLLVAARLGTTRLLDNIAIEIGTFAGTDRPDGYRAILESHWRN

| SMILES | inhibition [%] |
| --- | --- |
| COc1cccc(CNC(=O)CCS(=O)(=O)c2cccc3nsnc23)c1 | 6 |
| CCOC(=O)c1ccccc1NC(=O)CSc1nccn1C | 0 |
| ON=C1/C(=N\O)CC2(C/C1=N/O)OCCO2 | 0 |
| Nc1nc(NCc2ccco2)nn1-c1ccccc1 | 0 |
| COc1ccc(S(=O)(=O)N2CCCC(C(=O)NCc3ccccn3)C2)cc1 (centres undefined) | 7 |
| Cc1ccc(Cc2c(C)nc3c(C(=O)O)cnn3c2C)cc1 | 4 |
| CC(=O)c1ccc(NC(=O)CCc2c(C)nc3ncnn3c2C)cc1 | 4 |
| O=c1[nH]c2c(s1)C(c1ccco1)C1C3CCC(C3)C1S2 (centres undefined) | 0 |
| COc1ccc2cc(CN(Cc3ccco3)C(c3nnnn3C3CCCCC3)C(C)C)c(=O)[nH]c2c1 (centres undefined) | 5 |
| CCC(=O)Nc1ccc(NC(=O)c2cccc(OC)c2)nc1 | 0 |
| COC(=O)c1oc2ccc(Br)cc2c1NC(=O)CN1CCN(C)CC1 | 5 |
| CN(Cc1cnn(C)c1)C(=O)c1cc2ccccc2oc1=O | 3 |
| Cc1onc(-c2c(Cl)cccc2Cl)c1C(=O)NCCN1CCOCC1 | 6 |
| CC1=NN(c2ccccc2)C(=O)C1 | 0 |
| CCOc1cc2[nH]c(=O)n(CCC(=O)NCCc3ccc(OC)c(OC)c3)c(=O)c2cc1OCC | 1 |
| COc1ccc(S(=O)(=O)N2CCOCC2)cc1C(=O)Nc1cc(C)on1 | 0 |
| CCOCCCNC(=O)CS(=O)(=O)Cc1nc(-c2cccc(OC)c2)oc1C | 0 |
| CCOC(=O)C1CCCN(C(=O)c2ccc(CS(=O)(=O)Cc3ccccc3C)o2)C1 (centres undefined) | 3 |
| CCc1cc(C)cc(OCCNC(=O)c2ncn[nH]2)c1 | 7 |
| COc1ccc(S(=O)(=O)Cc2ccc(C(=O)N3CCN(c4ccccc4)CC3)o2)cc1 | 0 |
| Cc1cccc(-n2ncc3c(NCc4cccs4)ncnc32)c1 | 0 |
| O=c1/c(=C/c2ccco2)sc2nc(-c3ccccc3Br)nn12 | 0 |
| Cc1nc2ccccn2c1/C(O)=C1\C(=O)C(=O)N(CCCN(C)C)C1c1ccc(F)cc1 (centres undefined) | 4 |
| COc1ccccc1C(=O)N1CCN=C1SCc1cccnc1 | 0 |
